In PubChem BioAssay AID1159580 (chemical genetic matrix, 2015):
Values joined by “and” are separate entries in the source; they are usually repeats but may differ in a detail not shown here. Identical values can stand only once. About 2,000 (36%) of roughly 5,500 compounds were called active. Not shown: some 18% with an inconclusive outcome. Rule as the data show it: active = normalized growth mostly below about 0.91 (no sharp cut-off); inconclusive = no clear call, values can overlap the other calls; inactive = mostly above about 0.92. The list shows a part of the results.

Assay: chemical genetic growth profiling, strain panel (AID 1159580);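 also: tested at 20 µM; growth read once vehicle control cultures reached saturation at 30 °C; 1 = growth at the plate median or of vehicle wells; lower values mean less growth of the strain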
Conditions: S. cerevisiae deletion strains, growth OD

Measured: normalized growth

NC(=O)CN1CCCC1=O
inactive: locus YAL013W, strain DEP1, stronger effect = lower value 1.01 and 1 | locus YAL021C, strain ccr4, stronger effect = lower value 0.982 | locus YAL026C, strain drs2, stronger effect = lower value 0.988 | locus YAL030W, strain snc1, stronger effect = lower value 0.992 | locus YAL040C, strain CLN3, stronger effect = lower value 0.986 | locus YBL061C, strain skt5, stronger effect = lower value 0.985 | locus YBR009C, strain hhf1, stronger effect = lower value 1 | locus YBR021W, strain FUR4, stronger effect = lower value 1.02 | locus YBR023C, strain chs3, stronger effect = lower value 0.991 | locus YBR171W, strain sec66, stronger effect = lower value 0.982 | locus YBR229C, strain ROT2, stronger effect = lower value 1.01 | locus YBR231C, strain swc5, stronger effect = lower value 1 | locus YBR279W, strain paf1, stronger effect = lower value 0.99 | locus YCL011C, strain gbp2, stronger effect = lower value 0.999 | locus YCL016C, strain dcc1, stronger effect = lower value 0.986 | locus YCL029C, strain bik1, stronger effect = lower value 1.02 | locus YCL061C, strain MRC1 (second series), stronger effect = lower value 1 | locus YCL061C, strain MRC1, stronger effect = lower value 0.981 | locus YCL069W, strain vba3, stronger effect = lower value 0.996 | locus YCR088W, strain abp1, stronger effect = lower value 0.978 | locus YDL005C, strain med2, stronger effect = lower value 0.996 | locus YDL035C, strain GPR1, stronger effect = lower value 1.02 | locus YDL040C, strain nat1, stronger effect = lower value 0.993 | locus YDL074C, strain BRE1, stronger effect = lower value 0.985 | locus YDL101C, strain DUN1, stronger effect = lower value 0.999 | locus YDL134C, strain PPH21, stronger effect = lower value 1.02 | locus YDL185W, strain tfp1, stronger effect = lower value 1.01 | locus YDL192W, strain arf1, stronger effect = lower value 1.01 | locus YDR001C, strain nth1, stronger effect = lower value 0.993 | locus YDR069C, strain doa4, stronger effect = lower value 1 | locus YDR101C, strain arx1, stronger effect = lower value 0.991 | locus YDR137W, strain rgp1, stronger effect = lower value 0.98 | locus YDR159W, strain sac3, stronger effect = lower value 1.01 | locus YDR162C, strain NBP2, stronger effect = lower value 1.01 | locus YDR195W, strain ref2 0.976 | locus YDR297W, strain sur2, stronger effect = lower value 0.989 | locus YDR318W, strain mcm21, stronger effect = lower value 1.01 | locus YDR334W, strain swr1, stronger effect = lower value 0.979 | locus YDR335W, strain msn5, stronger effect = lower value 0.989 | locus YDR363W, strain ESC2, stronger effect = lower value 0.983 | locus YDR388W, stronger effect = lower value 1.01 | locus YDR392W, strain spt3, stronger effect = lower value 0.916 | locus YDR502C, strain sam2, stronger effect = lower value 1.01 | locus YEL003W, strain gim4, stronger effect = lower value 0.999 | locus YEL037C, strain rad23, stronger effect = lower value 0.986 | locus YEL061C, strain CIN8 (second series), stronger effect = lower value 0.984 | locus YEL061C, strain CIN8, stronger effect = lower value 1.01 | locus YER002W, strain NOP16, stronger effect = lower value 1 | locus YER015W, strain faa2, stronger effect = lower value 1.01 | locus YER016W, strain bim1, stronger effect = lower value 0.996 | locus YER110C, stronger effect = lower value 1.02 | locus YER111C, strain swi4, stronger effect = lower value 0.988 | locus YER155C, strain BEM2 (second series), stronger effect = lower value 0.975 | locus YER155C, strain BEM2, stronger effect = lower value 1.01 | locus YER167W, strain BCK2, stronger effect = lower value 1.01 | locus YFR010W, strain ubp6, stronger effect = lower value 0.972 | locus YGL078C, strain dbp3, stronger effect = lower value 1.02 | locus YGL086W, strain mad1, stronger effect = lower value 1 | locus YGL167C, strain pmr1, stronger effect = lower value 0.986 | locus YGL173C, strain kem1, stronger effect = lower value 0.998 | locus YGL227W, strain vid30, stronger effect = lower value 0.998 | locus YGL240W, strain doc1, stronger effect = lower value 0.993 | locus YGL248W, strain PDE1, stronger effect = lower value 0.994 | locus YGL253W, strain hxk2, stronger effect = lower value 1 | locus YGR078C, strain PAC10, stronger effect = lower value 0.991 | locus YGR135W, strain pre9, stronger effect = lower value 1.02 | locus YGR252W, strain gcn5, stronger effect = lower value 0.997 | locus YHR013C, strain ard1, stronger effect = lower value 0.963 | locus YHR027C, strain rpn1, stronger effect = lower value 0.988 | locus YHR030C, strain SLT2, stronger effect = lower value 1 and 0.994 | locus YHR079C, strain IRE1 (second series), stronger effect = lower value 1.01 | locus YHR079C, strain IRE1, stronger effect = lower value 0.995 | locus YHR094C, strain hxt1, stronger effect = lower value 1.01 | locus YHR129C, strain ARP1, stronger effect = lower value 1.01 | locus YHR142W, strain chs7, stronger effect = lower value 0.971 | locus YHR200W, strain rpn10, stronger effect = lower value 1.01 | locus YIL066C, strain RNR3, stronger effect = lower value 1.01 | locus YIL073C, strain SPO22, stronger effect = lower value 1.08 | locus YIL125W, strain kgd1, stronger effect = lower value 1.01 | locus YIR030C, strain dcg1, stronger effect = lower value 1.01 | locus YJL092W, strain hpr5, stronger effect = lower value 0.989 | locus YJL095W, strain BCK1 (second series), stronger effect = lower value 0.995 | locus YJL095W, strain BCK1, stronger effect = lower value 0.992 and 0.977 | locus YJL115W, strain asf1, stronger effect = lower value 0.985 | locus YJL129C, strain trk1, stronger effect = lower value 0.998 | locus YJL134W, strain LCB3, stronger effect = lower value 0.997 | locus YJL154C, strain vps35, stronger effect = lower value 0.987 | locus YJL164C, strain tpk1, stronger effect = lower value 0.998 | locus YJL166W, strain qcr8, stronger effect = lower value 0.968 | locus YJL168C, strain set2, stronger effect = lower value 1 | locus YJL187C, strain SWE1 (second series), stronger effect = lower value 1 | locus YJL187C, strain SWE1, stronger effect = lower value 0.982 | locus YJR043C, strain POL32, stronger effect = lower value 1.01 | locus YJR066W, strain TOR1, stronger effect = lower value 0.951 | locus YJR075W, strain HOC1, stronger effect = lower value 1 and 0.993
